# Screens deposited in PubChem by National Center for Advancing Translational Sciences (NCATS).
# The list is not random: actives were taken first. Their share in the collection is about 7.4%.
# SMN2 splice enh: qHTS Assay for Enhancers of SMN2 Splice Variant Expression; Potency, µM (doses to about 46.1 µM), without a hit: at the top dose activity change, positive = activation, usual class: activators; HEK293 SMN2-luciferase splicing reporter, luminescence, 30-36 h; AID 1458, 2008; 210,000 tested, 2.8% active; note: % of control where 0% means no effect; nearly all actives have a fitted effect of over 55% in size
#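 HEK293 cells carry an SMN2 […]–luciferase reporter in which exon 7 inclusion puts luciferase in frame. Cells were plated 10-12 h before compound addition, then incubated 30-36 h at 37C. ONE-Glo luminescence was read; sodium butyrate at 4.5 mM final served as control.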
# Rab9 prom act: qHTS Assay for Rab9 Promoter Activators; Huh7 Rab9 promoter-luciferase reporter, luminescence, 24 h; 320,000 tested, 2.8% active; Potency, µM (titrated, usually from 9.22 µM), for the others: at the highest dose activation, negative = inhibition, actives largely listed as activators; note: % of control where 0% means no effect; nearly all actives have a fitted effect of over 60% in size
#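 Cells were plated at 1500 per well in reduced-serum medium with 10% FBS and left 2 h. Compound in DMSO was then added for 24 h at 37 °C. Reporter signal was read by luminescence after 10 min with luciferase detection reagent.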
# FLuc counter: qHTS profiling assay for firefly luciferase inhibitor/activator using purifed enzyme and Km concentrations of substrates (counterscreen for miR-21 project). Potency, µM (series often up to 57.5 µM), for the others: at the top dose activity change, negative = inhibition, most hits filed as inhibitors. Luciferin 4-monooxygenase (Photinus pyralis), P08659. 360,000 tested, 6.9% active. purified FLuc, Km substrates, luminescence inhibition;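 note: plate controls were vehicle for no effect and reference inhibitor for full effect; nearly all actives have a fitted effect of over 55% in size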
# Target sequence (P08659 whole entry, looked up): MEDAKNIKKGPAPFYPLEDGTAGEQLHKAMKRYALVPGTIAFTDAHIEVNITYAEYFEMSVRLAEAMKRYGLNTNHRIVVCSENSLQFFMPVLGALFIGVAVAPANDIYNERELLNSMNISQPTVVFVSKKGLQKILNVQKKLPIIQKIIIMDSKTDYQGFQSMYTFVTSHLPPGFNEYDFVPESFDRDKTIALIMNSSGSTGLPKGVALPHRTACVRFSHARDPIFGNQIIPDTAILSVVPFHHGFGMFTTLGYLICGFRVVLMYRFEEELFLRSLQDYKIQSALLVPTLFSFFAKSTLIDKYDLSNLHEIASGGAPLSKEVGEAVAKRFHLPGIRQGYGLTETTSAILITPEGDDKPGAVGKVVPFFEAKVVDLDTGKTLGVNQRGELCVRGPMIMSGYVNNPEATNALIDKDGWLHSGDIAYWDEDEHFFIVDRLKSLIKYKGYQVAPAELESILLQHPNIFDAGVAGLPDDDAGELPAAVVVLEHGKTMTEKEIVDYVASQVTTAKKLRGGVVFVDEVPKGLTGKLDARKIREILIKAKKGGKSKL
#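 Biochemical qHTS of compounds, final roughly 60 µM downward over six points, against 10 nM purified firefly luciferase using Km concentrations of substrates (10 uM D-luciferin, 10 uM ATP) in Tris acetate pH 7.5 buffer; luminescence output.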
# ELG1 genotox: qHTS screen for small molecules that induce genotoxicity in human embryonic kidney (HEK293T) cells expressing luciferase-tagged ELG1. HEK293T ELG1-luciferase reporter, luminescence, 16 h. Potency, µM (titrated, usually from 46 µM), inactives show at the top dose activity change, positive = activation, actives largely listed as activators. 330,000 tested, 1.3% active. AID 504466, 2011; note: % of control where 0% means no effect; nearly all actives have a fitted effect of over 60% in size
#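 Quantitative HTS format in 1536-well plates. HEK293T ELG1-luciferase reporter cells receive test compound and are incubated 16 hr at 37 °C, 5% CO2; ONE-Glo added, 30 min room temperature, then luminescence read.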
# NPC1 promoter act: qHTS Assay for NPC1 Promoter Activators; Huh7 NPC1 promoter luciferase reporter, 24 h; Potency, µM (titrated, usually from 9.22 µM), for inactives: at the top dose activation, usual class: activators; 320,000 tested, 2.4% active; AID 485313, 2010; note: % of control where 0% means no effect; nearly all actives have a fitted effect of over 60% in size
#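 Stably transfected Huh7 (NPC1 promoter→luciferase), 1500 cells/well in Opti-MEM + 10% FBS, 2 h settle, then compound 24 h at 37 °C. Luminescence after 10 min with Amplite reagent.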
# Numbers without * were called inactive; ? = inconclusive; . = not tested or not shown; [ ] = another dose, or the depositor's remark. Calls come from the whole dose curve; as a rule, active = well fitted curve in the direction sought with a large enough effect; inconclusive = small, poorly fitted or top-dose-only effect, or another doubt; inactive = no such curve, though single readings can be large; an effect the other way counts as inactive or inconclusive. Potency is the fitted concentration of half-maximal effect.
SMILES,SMN2 splice enh,Rab9 prom act,FLuc counter,ELG1 genotox,NPC1 promoter act
Cn1c(CNC(=O)CSc2nc(-c3ccccc3F)nc3cc(=O)[nH]n23)nc2ccccc21,.,.,1%,.,.
CC1=NN(C(N)=S)C(=O)C1N=Nc1ccc(C)c(Br)c1 (stereo not drawn),.,1.3µM*,1.7µM*,5.2µM*,1.8µM*
O=C(NC1CCCCC1)c1ccc(-c2cccc([N+](=O)[O-])c2)o1,.,0.4µM*,2.7µM*,2.1µM*,0.32µM*
COc1ccc2c(c1)O[C@@H](c1cccc(C(F)(F)F)c1)[C@H](OC(=O)NC1CCCC1)C2=O,-4%,.,.,.,.
Cc1cc(/C=N/NC(=O)c2ccsc2)c(C)n1-c1cnccn1,24%,?,19µM*,?,18%
CCC(C(=O)Nc1cccc(C#N)c1)n1nc(-c2ccccc2)ccc1=O (stereo not drawn),-1%,.,-10%,.,.
O=C(OCc1ccc(C(=O)c2ccccc2)cc1)c1cccc(-c2nnc(-c3ccccc3)o2)c1,?,1.1µM*,11µM*,?,?
Cc1ccc2nc(NC(=O)COC(=O)c3ccccn3)sc2c1,?,?,15µM*,0%,?
CCc1sc(Nc2cccc(C)c2)nc1-c1cc2cccc(OC)c2oc1=O,.,.,7.6µM*,.,.
COc1cc(NC(=O)CC2C(=O)N(c3cccc(C)c3)C(=O)N2Cc2ccc(F)cc2)cc(OC)c1 (stereo not drawn),.,.,5%,.,.
COc1ccccc1-c1c(C)nn2c(N3CCN(c4ccc(F)cc4)CC3)cc(C)nc12,.,.,0%,.,.
CCN(CC)CCCN(c1ccccc1)C1Cc2ccccc2C1,.,-25%[46.1 µM],.,.,-14%[46.1 µM]
CCCNC(=O)c1csc(Nc2cccc3ccccc23)n1,.,-3%,?,-6%,-1%
O=C(Nc1ccc(OC(F)F)c(Cl)c1)Nc1ccc2c(c1)OCO2,-12%,6%,?,-3%,18%
O=[N+]([O-])c1ccc(O)c(/C=N\N=C2c3ccccc3-c3ccccc32)c1,-73%,-19%,-6%,-8%,-2%
Cc1nnc2ccc(-c3cccc(NS(=O)(=O)c4ccccc4Cl)c3)nn12,.,1%,8%,?,-16%
COc1ccc(/C=c2\s/c(=C\C(=O)C(C)(C)C)[nH]c2=O)cc1O,.,-3%,24µM*,-9%,-1%
NNc1nc2sc3c(c2c(=O)n1Cc1ccccc1)CCC3,.,17%,6.7µM*,6%,-4%
CCCCNC(=S)NNC(=O)c1cc(-c2cccnc2)nc2ccccc12,.,0%,15µM*,0%,-2%
